Results on 91 molecules are retold here after PubChem BioAssay AID1852 (Sanford-Burnham Center for Chemical Genomics, 2009).

Molecules are shown by their SMILES. Hit rate of the full screen: of about 2,500 compounds, about 1,100 (44%) were called active. The set was probably picked from earlier hits. The list shows a part of the results. Values without a mark were called inactive.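 The calls were made as follows: active = inhibition above 50% at 4 µM in the single-point screen; inactive = inhibition of 50% or less.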

The test can be described thus: blockers of TNF-a NF-kB luciferase induction – cell-based, HEK293T NF-kB-Luc, luminescence, selectivity assay for NOD1/NOD2 signaling inhibitor project, primary screen (AID 1852). As to conditions: TNF-a induced, 14 h, at 4 µM, active compounds read high.
For orientation: inhibition means the change of the read-out against control, counted positive when it falls. `CC(C)(C)NC(=S)N/N=C/c1cc(Br)c(O)c(Br)c1`: the inhibition is 34.5%. Under `CN(C(=O)C(C)(C)C)c1ccc(OCC(=O)N2CCc3ccccc3C2)cc1` stands 41.9%. In the case of `COc1ccc(CN(CCC(c2ccccc2)c2ccc(OC(C)C)cc2)C(=O)CCl)cc1OC` (stereo unspecified) it was -5.8%; in that of `Cc1ccc2[nH]c3c(N4CCc5ccccc5C4)ncnc3c2c1`, 83.8% (active); in that of `Nc1nccc(-c2ccc(-n3cnc4ccccc43)cc2)n1`, 67% (active). Consider `O=[N+]([O-])c1ccc(O)c(Nc2ncnc3ccccc23)c1`, for which the inhibition was 4.9%. Under `CC1CCC/C=C/C(=O)c2c(O)cc(O)cc2CC(=O)O1` (stereo unspecified) stands 74.9% (active); under `O=C(O)CCC(=O)Nc1cccc(-c2csc(-c3ccccc3)n2)c1`, 41.9%; under `COC(=O)CSc1nnc(-c2sc3ccccc3c2Cl)o1`, 48.5%. In the case of `Cc1[nH]n(-c2nc(-c3ccc(Cl)cc3)cs2)c(=O)c1N=Nc1ccc(O)cc1` it was 48.4%. For the molecule `Cc1ccccc1-c1nc(CSc2nc3c(c(=O)[nH]2)CCC3)c(C)o1`, the inhibition is 59.5% (active). `Cc1cc(C(=O)CSc2nc3ccccc3c(=O)n2C)c(C)n1CC1CCCO1` (stereo unspecified): the inhibition was 65.9% (active). Under `CCC(C)c1ccc(C(C)NC(=S)NC2CCCCC2)cc1` (stereo unspecified) stands 21.1%. `CCNS(=O)(=O)c1ccc(NC(=O)Cn2cc([N+](=O)[O-])cn2)cc1`: the inhibition was 25%. For `O=C1NC(=O)/C(=C\c2ccc(Oc3cnccn3)cc2)S1`, the inhibition is -64.2%. Under `Nc1nonc1-n1nnc(C(=O)N/N=C/c2cc(Br)ccc2O)c1CNc1ccccc1` stands 56.5% (active). `Cc1ccc2cccc(N=Cc3c(C)[nH]n(-c4ccccc4)c3=O)c2n1`: the inhibition was 38.3%. On to `CCCCNC(=S)Nc1ccc(C(F)(F)F)cc1`, for which the inhibition is -47.5%. In the case of `CC(=O)c1c(C)[nH]c(C(=O)OCC(=O)Nc2ccc(C)cc2[N+](=O)[O-])c1C`, the inhibition is 79.4% (active). For the molecule `CCc1nc(N2CCN(C(=O)CCl)CC2)c2c3c(sc2n1)CC(C)CC3` (stereo unspecified), the inhibition is 35.2%. In the case of `COc1ccc(NS(=O)(=O)c2ccc(N/N=C(\C)c3ccncc3)c([N+](=O)[O-])c2)cc1` it was 51.9% (active); in that of `CCN(CC)S(=O)(=O)c1cccc(C(=O)c2c(C)cc3ccccn23)c1`, 27.9%; in that of `CCOc1ccc(NC(=O)c2ccc(CN3CCc4ccccc4C3)cc2)cc1`, 3%.

`COc1ccc(S(=O)(=O)NCC2CCCN(Cc3cccnc3)C2)cc1` (stereo unspecified): the inhibition is -9.5%. In the case of `COc1cc(SC)ccc1C(=O)Nc1nc2ccccc2[nH]1` it was 103% (active). In the case of `CCN(C(=O)c1cnc(N2CCN(c3ncccn3)CC2)c2ccccc12)c1cccc(Cl)c1` it was 46.7%. In the case of `O=C(Nc1ccccc1C(=O)Nc1nnc(C(F)(F)F)s1)c1ccccc1Cl` it was 86.7% (active); in that of `N=C1SC(c2ccccc2)C(=O)N1c1ncc(Cc2ccccc2)s1` (stereo unspecified), 107% (active); in that of `Oc1cccc(/C=N/Nc2ccc(Cl)nn2)c1O`, -18%.

Take `Cc1ccc(NC(=O)c2ccccc2NS(=O)(=O)c2ccc(Cl)s2)cc1`: the inhibition was 71.2% (active). In the case of `COc1cccc(/C=C/c2ccc3cccc(O)c3n2)c1OC` it was -20%; in that of `CCc1ccn2cc(-c3ccc4c(c3)OCO4)nc2c1`, 23%; in that of `COc1ccc(-c2cc(C(=O)NCCCN3CCOCC3)on2)cc1OC`, 6%. In the case of `COc1ccc(C(=O)NC2CCCc3c2cnn3-c2ccccc2F)o1` (stereo unspecified) it was -21.5%; in that of `O=C(Nc1ccc(N2CCN(C(=O)c3ccccc3)CC2)c(Cl)c1)c1ccc(Br)o1`, 67.5% (active). Under `O=C(NCc1ccco1)c1sc(=S)n2c1[nH]c(=O)c1ccccc12` stands 54.1% (active); under `Cc1ccc(-n2c(C)c([N+](=O)[O-])c3ccc(O)cc32)cc1`, 40.4%. In the case of `CC(C)(C)C1CCC2(CC1)C(C#N)=C(SCC(=O)NC1CCCCC1)NC(=O)C2C#N` (stereo unspecified), the inhibition was -10.7%. With `COc1cc(/C=C2\CC(C(C)(C)C)C/C(=C\c3cc(OC)c(OC)c(OC)c3)C2=O)cc(OC)c1OC` (stereo unspecified), the inhibition was 87.2% (active). For the molecule `CC[n+]1c(/C=C/N(C)c2ccccc2)n(-c2ccccc2)c2ccc(-c3nc4ccccc4s3)cc21`, the inhibition is 102% (active). Regarding `COc1ccc(O)c(-c2[nH]ncc2C(=O)c2ccccc2)c1`, the inhibition was 9.4%.

With `O=C(CCl)Nc1ccc(Sc2ccc(NC(=O)CCl)cc2)cc1`, the inhibition was 81.3% (active). In the case of `C/C(=N\NC(=O)c1cc2ccccc2cc1O)c1cc2ccccc2o1` it was 105% (active); in that of `Cc1ccc(-n2ncc3c2CCCC3NC(=O)c2ocnc2C)cc1C` (stereo unspecified), 49.3%; in that of `O=[N+]([O-])c1ccc(NC(=S)NCCc2ccc(F)cc2)cc1`, 18.3%. As to `CCOc1ccc2nc(SCc3ccc(CC(=O)O)cc3)c(C#N)cc2c1`, the inhibition is 64.6% (active). For `CCC(C)(C)c1ccc(Oc2ccc(N)cc2)cc1`, the inhibition was 75.5% (active).

On to `CCC(C)NC(=O)Cn1cnc2sc(C)c(S(=O)(=O)N3CCN(c4ccccc4OC)CC3)c2c1=O` (stereo unspecified), for which the inhibition was 9.7%. Under `CCn1c(SCC(=O)Nc2nc(-c3ccccc3)cs2)nnc1-c1ccccc1` stands 34.3%; under `Cc1cnc(NC(=O)C2CC(=O)N(c3cccc(Cl)c3)C2)s1` (stereo unspecified), 92.4% (active). Under `Cc1c(CCC(=O)O)c(=O)oc2cc3oc4c(c3cc12)CCCC4` stands 48.7%; under `CCOc1cc(Br)cc(/C=N/NC(=O)c2cccnc2)c1O`, 69.2% (active). In the case of `Cc1ccc(-n2[nH]c3c4c(ccc3c2=O)C(=O)c2ccccc2C4=O)cc1` it was 99.4% (active); in that of `COc1c(F)c(F)c(C(=O)Nc2cccc(Cl)c2N2CCOCC2)c(F)c1F`, 46.2%; in that of `O=C(N/N=C/c1ccccn1)c1ccc(Cl)cc1`, -21.2%. Turning to `Cc1cc(C(=O)CSc2nnc(-c3cccs3)o2)c(C)n1-c1ccccc1`, the inhibition is 53.4% (active). Under `CCn1cc([N+](=O)[O-])c(C(=O)N2N=C(c3ccc4ccccc4c3)CC2c2cc(Br)ccc2O)n1` (stereo unspecified) stands -56.7%. Under `COc1ccc(C(C(=O)NC2CCCCC2)N(C(=O)CCl)c2ccccc2Cl)cc1` (stereo unspecified) stands 6.2%; under `O=C(O)c1c(NC(=O)c2cccc3ccccc23)sc2c1CCC2`, 53.9% (active). In the case of `C/C(=N/NC(=S)Nc1cccc(C)c1)c1cccc([N+](=O)[O-])c1`, the inhibition is 6.4%. Under `CCC(=O)N1c2ccc(S(=O)(=O)N3CCN(c4ccc([N+](=O)[O-])cc4)CC3)cc2CC1C` (stereo unspecified) stands 26.6%; under `COCCCNC(=O)c1sc2ncnc(N3CCc4ccccc4C3)c2c1C`, 44.9%. For `CN(C)S(=O)(=O)c1cccc(NC(=S)Nc2cccc3cnccc23)c1`, the inhibition was 62.5% (active).

Consider `CN(C)S(=O)(=O)c1ccc(-c2csc(N/N=C/c3ccco3)n2)cc1`, for which the inhibition is 99.8% (active). In the case of `O=C(CCN1C(=O)c2ccc([N+](=O)[O-])cc2C1=O)Nc1ccc(O)cc1C(=O)O` it was -3.9%; in that of `Cc1ccc(Cl)cc1N1CCN(C(=O)CSc2nnc3n2C(C)(C)Cc2ccccc2-3)CC1`, 95.1% (active); in that of `Cc1ccc(C)c(N2CCN(C(=O)CCS(=O)(=O)c3ccc4c(c3)NC(=O)C(C)S4)CC2)c1` (stereo unspecified), 74.4% (active).

For `CC[C@@H](C)[C@H](NC(=O)OC(C)(C)C)c1nnc(S(=O)(=O)Cc2cc(C)ccc2C)o1`, the inhibition is 38.2%. For `COc1ccc(-c2csc(NC(=O)c3ccccc3NS(=O)(=O)c3ccc(F)c(F)c3)n2)cc1`, the inhibition is 82.3% (active). In the case of `O=C(O)CCn1cc(/C=C/C(=O)c2ccc(Cl)cc2)c(-c2cccc(Br)c2)n1` it was -4.4%; in that of `CC1CCc2c(sc(NC(=O)/C=C/c3cccs3)c2C(=O)O)C1` (stereo unspecified), 31.1%; in that of `COc1ccc2c(C(=O)CCl)c[nH]c2c1`, 66.7% (active). As to `Cc1ccc(C(C)C)c(OCc2ccc(C(=O)N/N=C/c3ccc(C(=O)O)cc3)cc2)c1`, the inhibition was 64.9% (active). Under `O=C(/C(=C\c1ccccc1)c1nc2ccccc2[nH]1)c1ccc(Cl)cc1` stands 94.9% (active). In the case of `Cc1nc2ccc(NC(=O)c3cc(S(=O)(=O)N(C)c4ccccc4)ccc3Cl)cc2s1` it was 54.6% (active); in that of `CC(=O)N(Cc1ccc(F)cc1)C1=C(NCc2ccccc2)C(=O)c2ccccc2C1=O`, 91.2% (active).

As for `COc1cccc(/C=C/C(=C2/C(=O)N(c3ccccc3)N=C2C)c2ccccc2)c1OC`, the inhibition is 7.3%. In the case of `O=C(Nc1ccc(-c2cn3ccsc3n2)cc1)c1ccc(F)c(S(=O)(=O)N2CCOCC2)c1` it was 30.4%; in that of `Cc1ccc(C(=O)O/N=C(\N)c2ccccn2)c(Cl)c1`, -56.4%. Consider `COc1ccc(Nc2nc(C(=O)N3CCc4ccccc4C3)cs2)cc1`, for which the inhibition was 20.3%. Under `COCCOC(=O)c1[nH]c2c(c1C)C(=O)CC(c1cc(OC)c(OC)c(OC)c1)C2` (stereo unspecified) stands 58.3% (active).

Consider `C/C(Cl)=C\Cn1c(O)c(N=NC(N)=S)c2ccccc21`, for which the inhibition is 35.2%. In the case of `Cc1cc(SCC(=O)OC/C(O)=C(\C#N)c2nc3ccccc3[nH]2)c(C)cc1Br` it was 59.5% (active); in that of `CC(=O)c1c(C)oc2ccc(N(C(C)=O)S(=O)(=O)c3ccc(F)cc3C)cc12`, -8.7%. Under `CCOc1ccc(C(=O)NC2CCN(C(=O)Nc3ccccc3OC)CC2)cc1` stands 14.2%. In the case of `Cc1cccc(Cc2cnc(N3C(=N)SC(C)C3=O)s2)c1` (stereo unspecified) it was 100% (active).

On to `O=C(CSc1nnc2c(n1)[nH]c1ccccc12)NC1CCCCC1`, for which the inhibition is 47%.

With `O=C(CSc1nc2scc(-c3ccccc3)c2c(=O)[nH]1)Nc1ccccc1`, the inhibition is 32.9%. Consider `COc1cccc(N2CCN(c3ncnc4c3[nH]c3ccc(F)cc34)CC2C)c1` (stereo unspecified), for which the inhibition was 110% (active). In the case of `Cc1ccccc1C(=O)N1CCN(c2ccc(NC(=O)c3ccc4c(c3)OCCO4)cc2)CC1` it was -3.1%. Under `COc1cccc(C(=O)/C=C/Nc2ccc(S(=O)(=O)Nc3cccc(C(C)=O)c3)cc2)c1` stands 46.2%.
